# Data taken from PubChem BioAssay AID504884 (Broad Institute, 2011).
# The whole screen tested about 360,000 compounds, of which about 230 (0.064%) were called active. The full list was thinned out, with actives kept by preference. Unmarked numbers belong to inactive results. Cut-off read from the data, not from the text of the source: active = activity above about 50% (passing the limit was not always enough); inconclusive = no clear call, values can overlap the other calls.
# System: DNA topoisomerase I (Yersinia pestis CO92)
# Assay: Yersinia pestis topoisomerase I inhibitors, primary screen, biochemical, cleavage product accumulation, plate reader, single point (AID 504884)
# Details: Y. pestis Topo-I cleavage product accumulation, at 10 µM, hits give high values
row,Structure (SMILES),activity
1,CC1Cc2cc(/C(O)=C3\C(=O)C(=O)N(Cc4cccnc4)C3c3ccccc3F)ccc2O1 (stereo unspecified),2.42%
2,CN(CC(=O)N1CCN(c2ccccc2)CC1)S(=O)(=O)c1cccs1,3.69%
3,CC(OC(=O)c1ccccc1OCc1ccc(Cl)cc1)C(N)=O (stereo unspecified),4.36%
4,CCOC(=O)C1CCN(S(=O)(=O)c2ccc3c(c2)N(C)C(=O)CC(=O)N3C)CC1,-0.905%
5,Cc1c(CCO)c(=O)[nH]n1C(=O)c1c(F)cccc1F,11.7%
6,CCc1ccccc1NC(=S)Nc1cc(OC)c(NC(=O)C(C)C)cc1OC,-1.32%
7,CCOc1nnc(C)c2c(C)n(-c3cccc(Cl)c3)nc12,0.181%
8,N#CC(C#N)=CN=c1ccn(Cc2ccc(Cl)cc2Cl)cc1,1.09%
9,Cc1ccc(F)cc1S(=O)(=O)Nc1cccc(C(=O)N2CCCC(C(N)=O)C2)c1 (stereo unspecified),0.477%
10,CCN(CC(=O)Nc1cc(Cl)ccc1C)C(=O)CN1C(=O)NC2(CCCC2)C1=O,-11.4%
11,C=C1c2cccc(OC)c2O[C@H](C(=O)OCC)[C@@H]1CCCCCC,39%
12,Cc1cccc(OC(=O)c2sc3ncn(C)c(=O)c3c2C)c1,-1.35%
13,CCCCCn1c(SCCC(C)C)nc2c1c(=O)[nH]c(=O)n2C,112% (active)
14,Cc1nn(C)c(C)c1S(=O)(=O)N1CCC(CO)(Cc2ccc(Cl)cc2)CC1,4.97%
15,COc1ccc(CCNC(=O)C(=O)NCC2CCNCC2)cc1OC,0.788%
16,O=C(CN1C(=O)COc2ccc(Cl)cc21)N1CCOCC1,2.5%
17,O=S(=O)(Nc1ccc(Cl)cn1)c1cnc(Cl)c(Br)c1,2.02%
18,O=C(NCc1ccccc1)C(c1ccccc1)N(C(=O)c1csnn1)c1ccc(F)cc1 (stereo unspecified),26.7%
19,Cc1cnc(C(=O)OCc2c(C)cc(C(C)(C)C)cc2C)cn1,33.4%
20,Cc1ccc(-n2ncc3c(Nc4cccc(C(=O)O)c4)ncnc32)cc1,-7.17%
21,COCCN(C(=O)CC1CCCCC1)c1c(N)n(CC(C)C)c(=O)[nH]c1=O,-3.38%
22,CC(=O)Nc1ccc(Nc2ncnc3c2nnn3Cc2ccccc2Cl)cc1,2.24%
23,COc1ccc(CN(C)C(=O)CC(c2ccccc2)c2ccccc2)cc1,51.6% (active)

row,Structure (SMILES),activity
1,O=C(NC1CCC(O)CC1)c1ccccc1OCc1ccc(F)cc1 (stereo unspecified),1.15%
2,CCN1CCc2nc(NC(=O)c3cc(F)c(F)cc3Cl)sc2C1,6.77%
3,CSc1ccccc1NC(=O)COC(=O)CCCOc1ccc(C)cc1,71.8% (active)
4,CCCC(C)C(=O)NCc1ccncc1 (stereo unspecified),3.84%
5,O=C1NNC(c2ccccc2)=N/C1=C\c1ccc(Cl)cc1,-4.41%
6,CN(C)c1ccc(C(=S)N2CCN(C(=S)Nc3ccc(Cl)cc3)CC2)cc1,3.46%
7,COc1ccc(C(CCN(Cc2ccc(OC)c(OC)c2)C(=O)CCl)c2ccccc2)cc1 (stereo unspecified),12.3%
8,CCC(CC)C(=O)Nc1c2c(nn1-c1ccc(C)cc1)CS(=O)(=O)C2,-1.49%
9,CCC(CC)c1nnc(NS(=O)(=O)Cc2ccccc2)s1,-2.39%
10,O=C(CC1C(=O)NCCN1C(=O)c1ccc([N+](=O)[O-])cc1)Nc1cccc(Cl)c1 (stereo unspecified),-5.36%
11,CCC1C=C(c2ccccc2)C=CN=C1N(CC)CC (stereo unspecified),0.893%
12,N#Cc1cccc(NC(=O)CCC2CCCC2)c1,0.569%
13,COc1ccc(/C(=N\O)c2nccc3cc(OC)c(OC)cc23)cc1OC,6.19%
14,COC(=O)CN1C(=O)[C@H]2[C@@H](C3CC3)N3C(=O)CN(Cc4ccc(-c5ccccc5)cc4)C(=O)[C@@]3(Cc3ccccc3)[C@H]2C1=O,35.2%
15,O=C(C[n+]1cc(-c2ccc(Cl)c(Cl)c2)n2c1CCC2)c1cccs1,5.58%
16,Cc1ccc(CCNC(=O)C2CCN(S(=O)(=O)N3CCCC3)CC2)cc1,0.896%
17,CCOC(=O)C(C)Oc1cccc2c(=O)n(CC(=O)N3CCc4ccccc43)ccc12 (stereo unspecified),-0.583%
18,O=C(NCc1ccc(F)cc1)c1cc(C2CCCCN2C(=O)c2cccs2)on1 (stereo unspecified),28.6%
19,CC1(c2ccc3ccccc3c2)NC(=O)NC1=O (stereo unspecified),0.131%
20,CCc1ccccc1NC(=O)/C(=C/c1ccccc1)c1ccccc1,58.2% (active)
21,CCN1CCN(c2cc3nc(C)n(Cc4ccccc4)c(=O)c3cc2NC(=O)c2ccccc2F)CC1,23.4%
22,CC(=O)c1cccc(OCC(=O)OCC(=O)Nc2cc(S(=O)(=O)N3CCCCC3)ccc2C)c1,29.7%
23,CC(C)CN(C(=O)Cn1c(=O)cnc2ccccc21)C1CCS(=O)(=O)C1 (stereo unspecified),1.02%

row,Structure (SMILES),activity
1,CC1CCCCC1NC(=O)c1cn(C)c2ccc(S(=O)(=O)N3CCOCC3)cc2c1=O (stereo unspecified),-3.45%
2,COc1ccc(CNCCCNCc2ccc(OC)c(OC)c2)cc1OC,2.69%
3,CC(C)[C@H](NC(=O)OCc1ccccc1)C(=O)OCc1ccccc1,58.9% (active)
4,CCc1nc2c(OCCC3CCCCC3)cccn2c1N(C)C(=O)c1ccco1,31.3%
5,O=C(/C=C/c1cnc2ccccc2n1)NC1CCCCCC1,7.03%
6,CN(C(=O)CSc1nnc(C2CC2)n1C)C1CCCc2ccccc21 (stereo unspecified),9.61%
7,Cc1cccc(OP(=O)(Nc2c(C)n(C)n(-c3ccccc3)c2=O)Oc2cccc(C)c2)c1,25.5%
8,Cc1cc(C(=O)O)c(S(C)(=O)=O)s1,-6.33%
9,COc1cccc2c1OCC(C(=O)NCc1ccc(Cl)cc1Cl)=C2,5.83%
10,c1ccc(CC2CCN(c3nc4ccccc4n4cnnc34)CC2)cc1,27.5%
11,C=C(C)CNc1cc(S(=O)(=O)N2CCOCC2)ccc1Oc1ccccc1,23%
12,C=CCn1c(SCc2ccccc2)nc2c1c(=O)[nH]c(=O)n2C,20.2%
13,CN1CCN(S(=O)(=O)c2cccc(C(=O)Nc3sccc3C#N)c2)CC1,-7.33%
14,Cc1nc2c(ncn2-c2ccccc2)c(=O)n1NC(=O)CN1CCCC1,-2.1%
15,CC=CCn1c(SCCCc2ccccc2)nc2c1c(=O)[nH]c(=O)n2C,14.6%
16,CN(C)c1ccc(CNC2C3CC4CC(C3)CC2C4)cc1 (stereo unspecified),-0.886%
17,Cc1ccccc1-n1nnnc1SCCCC(=O)c1ccc(F)cc1,21.7%
18,ClC1(Cl)CC1CSc1ncn[nH]1 (stereo unspecified),4.63%
19,COC(=O)[C@H](C)[C@H]1C[C@]1(C)[C@H](NC(=O)OCc1ccccc1)c1ccccc1,16.4%
20,COc1cccc(N(CC(=O)NCCSc2ccccn2)S(C)(=O)=O)c1,-7.24%
21,CC1CC(C)(C)n2c(O)c(N=NC(N)=S)c3cccc1c32 (stereo unspecified),-5.67%
22,COc1ccc(N(CC(=O)NC2CCCCC2)C(=O)CNC(=O)c2ccco2)c(OC)c1,18.1%
23,Cc1cc(C)nc(/N=C2\NC(=O)CC(C(=O)O)N2c2ccc(Cl)cc2Cl)n1 (stereo unspecified),-1.83%

row,Structure (SMILES),activity
1,COc1c(C)c2c(c(O)c1C/C=C(\C)CCC(=O)O)C(=O)OC2,5.68%
2,CC(C)Oc1ccc(CN2CCC2(C)C(=O)NCc2ccc(C(F)(F)F)cc2)cc1 (stereo unspecified),15.8%
3,CC(=O)c1ccccc1OCc1ccc(C(=O)c2ccccc2)cc1,55.1% (active)
4,CCOc1ccc(NC(=O)CCC(=O)NNC(=O)NC2CCCCC2)cc1,-4.6%
5,O=S(=O)(c1cccc2nonc12)N1CCN(c2cccc(Cl)c2)CC1,8.66%
6,COCC(C)n1c(C)cc(C(=O)COc2ccc(C)nc2[N+](=O)[O-])c1C (stereo unspecified),8.7%
7,CCN(CCN(C)C)C(=O)c1ccc2nc(C)c(N(C)C(=O)CCc3ccccc3)n2c1,0.0305%
8,Cc1cc(N2CCN(c3ccc(F)cc3)CC2)n2ncnc2n1,1.33%
9,N/C(=N\OC(=O)CCn1cccc(C(F)(F)F)c1=O)c1ccc(OC(F)(F)F)cc1,0.341%
10,CC(=O)c1nn(-c2ccc(C)cc2)cc1C(=O)c1cccc(Br)c1,8.28%
11,COc1ccccc1-c1n[nH]c2c1[C@H](C)CC[C@H]2C(C)C,29.7%
12,Nc1nc(SCC(=O)NN(c2ccccc2)c2ccccc2)n[nH]1,-4.71%
13,CCc1ccc(OCC(O)CN2CCN(CCO)CC2)cc1 (stereo unspecified),5.47%
14,Cc1ccc2nc(-c3ccc(SCC(=O)Nc4cc(C)on4)nc3)[nH]c2c1,1.96%
15,CCN(C(=O)c1ccc(Br)cc1)c1ccccc1,4.1%
16,CC(C)C(NC(=O)OCc1ccccc1)C(=O)OCC(=O)N1C(C)CCCC1C (stereo unspecified),15.6%
17,CC(=O)c1ccc(NC(=O)C2CCCN2S(=O)(=O)c2cccs2)cc1 (stereo unspecified),-1.65%
18,Cc1cc(C)c(C(N)=O)c(Cl)n1,0.37%
19,CN(Cc1ccc(F)cc1)C(=O)COc1ccc2ccccc2c1,27.3%
20,CCCC(C)C(=O)OCC(=O)Nc1c(Br)cc(C)cc1Br (stereo unspecified),0.888%
21,Cc1ccc2c(c1)C(c1ccccc1)N(C(=O)c1ccc(S(=O)(=O)N3CCOCC3)cc1)CC(=O)N2 (stereo unspecified),3.57%
22,Cc1ccc(S(=O)(=O)N2CCC(C(=O)NCCC3=CCCCC3)CC2)cc1C,51.1% (active)
